# From PubChem BioAssay AID504444 (National Center for Advancing Translational Sciences (NCATS), 2011)
# About 7,500 (2.1%) of roughly 360,000 compounds were called active. Where a call stands in place of a potency, no number is given. Inconclusive results (about 20%) are left out. This is one part of a sample in which actives are shown more often than they occur. Unmarked numbers belong to inactive results. Calls follow the shape of the dose curve; as a rule, active = well fitted inhibition curve with a large enough effect; inconclusive = small, poorly fitted or top-dose-only effect, or effect the other way; inactive = flat fitted curve, though single readings scatter.
# Test: Nrf2 qHTS screen for inhibitors; also: nearly all actives have a fitted effect of over 60% in size
# Conditions: A549 ARE-Fluc reporter, luciferase luminescence, 18-24 h; series mostly up to 46 µM
# How it was run: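 Quantitative HTS in A549 cells stably bearing an antioxidant response element-firefly luciferase construct. Inhibition of Nrf2-driven transcription was scored by luminescence after 18-24 h of compound exposure at 37 °C.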
# Potency is read from the fitted curve at half-maximal effect.
SMILES,Potency,"activity change, negative = inhibition"
COC(=O)[C@]1(Cc2ccccc2)N[C@H](CN(C)S(=O)(=O)c2ccc(F)cc2)[C@@H]2C(=O)N(Cc3ccccc3)C(=O)[C@@H]21,inactive,
Cc1ccc(C(=O)NC2CCN(C#N)CC2)cc1,inactive,
CCn1nccc1C(=O)Nc1ccc(Cl)c(Cl)c1,inactive,
CSc1ncc(Cl)c(C(=O)Nc2ccc(S(=O)(=O)N3CCCC(C)C3)cc2)n1 (stereo not drawn),inactive,
CC(C)OC(=O)CN1CCN(c2ccc(Cl)cc2)CC1,16.4 µM (active),
Cc1nn(-c2ccccc2)c(C)c1NC(=O)CCl,inactive,
CC(C)N(C(=O)COC(=O)c1ccccc1C(=O)N1CCN(c2ccc(F)cc2)CC1)C(C)C,inactive,
CN1C(=O)C(CC(=O)Nc2ccccc2)S/C1=N/c1nccs1 (stereo not drawn),inactive,
Cc1ccc(S(=O)(=O)N2CCN(c3nc(-n4cnc5ccccc54)nc4ccccc34)CC2)cc1,inactive,
CC1=Nc2cc(C(=O)N3CCC(C)CC3)ccc2Sc2ccc(Cl)cc21,16.4 µM (active),
O=C(Nc1ccc(F)cc1)c1ccc(S(=O)(=O)NCc2cccnc2)cc1,18.4 µM (active),
CC(C)NC(=S)N1CCN(C(c2ccccc2)c2ccccc2)CC1,inactive,
CCOc1ccc(N(CC(=O)NC2CCCCCC2)S(=O)(=O)c2c(C)[nH]c(=O)[nH]c2=O)cc1,inactive,
CCCN(CCC)CCCNC(=O)Cn1cc2c(n1)-c1c(oc(C(=O)N3CCCC3)c1C)CC2,inactive,
CCS(=O)(=O)c1nc(S(=O)(=O)c2ccc(C)cc2)c(NCc2ccc(Cl)cc2)s1,inactive,
O=C(/C=C/c1ccc(F)cc1)Nc1cccc(S(=O)(=O)Nc2cccc(C(F)(F)F)c2)c1,inactive,
COc1ccc(N2CCN(C(=O)CCc3nc(-c4ccc(C)cc4)no3)CC2)cc1,inactive,
Cn1nnnc1SCCCNCc1cccc(OCc2ccc(Cl)cc2)c1,inactive,
CCN1/C(=C/c2ccc3ccc(C)cc3[n+]2CC)Sc2ccccc21,13 µM (active),
CCCCNC(=O)CSc1nc2ccc(NC(=O)CSc3nnc(COc4ccccc4C)n3C)cc2s1,inactive,
O=C(NCC12CC3CC(CC(C3)C1)C2)c1cc2nc(-c3ccccc3)cc(C(F)(F)F)n2n1,inactive,
CC(C)(C)NC(=O)NC(=O)COC(=O)Cc1c(F)cccc1Cl,inactive,
COc1ccc(S(=O)(=O)N2CCN(C(=S)NCC3CCCO3)CC2)cc1OC (stereo not drawn),inactive,
Cc1nc2ccccc2c(C)c1C(=O)c1ccc(F)cc1,inactive,
Cn1c(=O)c(C(=O)O)nn(-c2ccccc2)c1=O,,7.58% [at 9.27 µM]

SMILES,Potency,"activity change, negative = inhibition"
COc1ccc(CCNC(=O)CCCCn2c(=O)c3ccccc3n(Cc3ccccc3)c2=O)cc1OC,inactive,
Cc1cccc(-n2ncc(C(=O)N3CCC(C)CC3)c2C2CCN(C(=O)OC(C)(C)C)CC2)c1,inactive,
CC(=O)c1ccc(-c2nnc(CCC(=O)N(C)Cc3cnc4ccccn34)o2)s1,inactive,
COC(=O)c1ccc(CNC(=O)Cn2cc(C)c(=O)[nH]c2=O)cc1,inactive,
Cc1ccc(N2CC(c3nnc(Cc4ccccc4Cl)o3)CC2=O)cc1 (stereo not drawn),inactive,
CC(NS(=O)(=O)c1ccc(Cl)cc1)C(=O)Nc1ccc2c(c1)OCCO2 (stereo not drawn),inactive,
C=CCSc1nc2ccccc2[nH]1,inactive,
CNC(=O)c1cccc2nc3ccccc3nc12,5.8 µM (active),
C=CCOC(=O)C1=C(C)NC(C)=C(C(=O)OCC=C)C1c1cccs1,20.6 µM (active),
Cc1ccc(-c2cc(C(F)(F)F)c(C#N)c(SCC(=O)Nc3ccccc3)n2)cc1,inactive,
CCOC(=O)c1c(C)[nH]c(C)c1S(=O)(=O)N1CCC(C(=O)Nc2ccc(C)c(Cl)c2)CC1,inactive,
CCOc1ccc(NC(=O)c2c(NC(=O)Cc3ccccc3)sc3c2CCC(C)C3)cc1 (stereo not drawn),inactive,
COc1cc(/C=N/Nc2nc3ccccc3s2)ccc1O,inactive,
COc1ccc(-c2c(-c3cc(OC)cc(OC)c3)n(C)c3ccc(-c4ccn[nH]4)cc23)cc1,11.6 µM (active),
CSCc1nnc(NC(=O)c2ccc(S(=O)(=O)N3CCCCC3C)cc2)o1 (stereo not drawn),20.6 µM (active),
COc1ccccc1CNC(=O)c1ccc(CS(=O)c2ccccc2Cl)o1 (stereo not drawn),inactive,
Cn1nccc1C(=O)NC1CCCc2c1cnn2-c1ccc(F)cc1F (stereo not drawn),0.184 µM (active),
O=C(CC(=O)c1cccnc1)c1ccccc1,inactive,
CCN(C[C@H]1N[C@@](CC)(C(=O)OC)[C@H]2C(=O)N(Cc3ccccc3)C(=O)[C@@H]12)S(=O)(=O)c1ccccc1,inactive,
NC1=NOC(=O)C1C1CCCCC1 (stereo not drawn),inactive,
COc1ccc(C2Nc3cccc(OC)c3C(=O)N2Cc2ccccc2)cc1COc1ccc(NC(C)=O)cc1 (stereo not drawn),inactive,
O=C1C(F)N([S+](=O)([O-])c2ccc3c(c2)OCCO3)CCN1[S+](=O)([O-])c1c(F)cccc1F (stereo not drawn),inactive,
COc1ccc(N2CCN(Cc3nc4c(c(=O)[nH]c(=O)n4C)n3Cc3ccc(Cl)cc3)CC2)cc1,inactive,
CCOC(=O)c1c(-c2ccccc2)oc2ccc(OCC(N)=O)cc12,inactive,
OCC(O)C1OCOC(C(O)CO)C1O (stereo not drawn),inactive,

SMILES,Potency,"activity change, negative = inhibition"
CC(C)n1cnc2c(NCc3ccccc3)cc(OCC3CCN(C)CC3)cc21,inactive,
Cn1nccc1CNC(=O)c1ccnn1C,inactive,
COc1ccccc1CNC(=O)c1ccc(CS(=O)(=O)c2ccccc2)o1,inactive,
CN(NS(=O)(=O)c1cccs1)c1ncc(C(F)(F)F)cc1Cl,inactive,
COC(=O)COc1ccc(S(=O)(=O)Nc2ccc(NC(C)=O)cc2)cc1,inactive,
O=C(NCc1ccccc1CN1CCCC1)c1cccc(S(=O)(=O)Nc2ccc(F)cc2)c1,inactive,
COc1ccc2[nH]c3c(C)c4cc[n+](C)cc4c(C)c3c2c1,8.2 µM (active),
CCOc1ccc(S(=O)(=O)N2CCN(C(=S)NCC3CCCO3)CC2)cc1 (stereo not drawn),inactive,
O=C(Cc1c(F)cccc1Cl)Nc1ncc([N+](=O)[O-])s1,16.4 µM (active),
CCCc1ccc(-c2c(C)sc(NC(=O)c3ccnn3C)c2C#N)cc1,13 µM (active),
COc1ccccc1C(=O)OCc1cc(=O)n2nc(-c3cccs3)sc2n1,inactive,
CCOc1ccc(C(=O)c2cn(Cc3ccc(F)cc3)c3ccc(F)cc3c2=O)cc1,inactive,
O=C(O)c1ccc(CSc2nc3cccnc3n2Cc2cccc(F)c2)cc1,inactive,
Cc1ccccc1C(=O)NCCN=C1NS(=O)(=O)c2ccccc21,inactive,
CCCCCCCCNS(=O)(=O)CCNC1CCCCC1,inactive,
CC(Nc1ncnc2ccc(-c3ccc4c(c3)OCO4)cc12)c1ccco1 (stereo not drawn),inactive,
CCN(CCCNC(=O)c1cc2c(=O)n(CC)c3ccccc3c2s1)Cc1ccccc1,inactive,
NC(=S)NN=C1CCCC(C(F)(F)F)C1 (stereo not drawn),inactive,
Cc1nn(Cc2ccc(F)cc2)c(C)c1NC(=O)c1cccnc1Cl,inactive,
Cc1ccc(S(=O)(=O)N2CCN(C(=O)COC(=O)/C=C/c3cccc(Cl)c3)CC2)c(C)c1,inactive,
COc1cccc(-n2cc(C(=O)NCc3cccc(Cl)c3)c3ccccc3c2=O)c1,inactive,
Cc1cccc(NC(=O)c2cccc(C(F)(F)F)c2)c1,inactive,
CC(=O)Nc1ccc(C(=O)CSc2nc3ccc(C)cc3[nH]2)cc1,inactive,
COc1ccc2sc(-c3ccc(N(C)C)cc3)c(C#CCO)c2c1,inactive,
CCn1cc(C(=O)N2CCN(c3cc(C)ccc3C)CC2)c(=O)c2cc(S(=O)(=O)N(C)C3CCCCC3)ccc21,23.1 µM (active),

SMILES,Potency,"activity change, negative = inhibition"
O=C(Oc1cccc(C(=S)N2CCOCC2)c1)c1cccc(Cl)c1,inactive,
N#Cc1nc(Cc2cccc3ccccc23)oc1NCc1ccc2c(c1)OCO2,inactive,
COc1ccccc1N1CCN(C(=O)CN(Cc2ccc(Cl)cc2)S(C)(=O)=O)CC1,23.1 µM (active),
COc1ccc(C(=O)COC(=O)CN2C(=O)C3CC=CCC3C2=O)c(OC)c1 (stereo not drawn),inactive,
Cc1ccc(C)n1-c1nnc(N2CCC(C(=O)NCc3ccc(F)cc3)CC2)s1,inactive,
O=C1C=CC(=O)N1c1ccc(N2CCCCC2)cc1,25.9 µM (active),
CCn1cc(C(=O)OCC(=O)Nc2cc(C)cc(C)c2)c(=O)c2ccc(C)nc21,inactive,
CCN(CC)C(=O)[C@H]1C[C@H](CC(=O)NCC23CC4CC(CC(C4)C2)C3)C(=O)N2CCc3c([nH]c4cc(CCC(=O)N(C)C)ccc34)[C@]12C,inactive,
Cn1nc(-c2ccccc2)c(CO)c1Sc1ccccc1,25.9 µM (active),
COc1ccc(C(=O)Nc2c(Cl)cc(Cl)cc2C(=O)N2CCC(C)CC2)cc1,inactive,
O=C(c1cc(C(=O)N2CCN(c3ccc(F)cc3)CC2)cc([N+](=O)[O-])c1)N1CCN(c2ccc(F)cc2)CC1,18.4 µM (active),
O=C(N/N=C/c1cccnc1)c1ccc(NC(=O)c2ccc(F)cc2)cc1,inactive,
CCC(=O)Nc1c(S(=O)(=O)c2ccccc2)c2nc3ccccc3nc2n1Cc1ccccc1,14.6 µM (active),
Cc1ccc(NC(=O)CCC(=O)N2CCC(c3ccccc3)=N2)cc1S(=O)(=O)N1CCCCC1,inactive,
FC(F)(F)c1cc(Nc2nc3ccccc3c3nncn23)ccc1Cl,inactive,
O=C(Nc1ccc(Cl)cc1)Nc1ccc(C(=O)N2CCOCC2)cc1,inactive,
COc1cc(CC(=O)Nc2nc(-c3ccc(F)c(F)c3)cs2)cc(OC)c1OC,11.6 µM (active),
CCCN(C(=O)Cn1cc(S(=O)(=O)N2CCN(c3ccccc3F)CC2)c2ccccc2c1=O)c1cccc(C)c1,inactive,
CCc1nc(Nc2ccc(NC(C)=O)cc2)c2oc3ccccc3c2n1,inactive,
CC1Cc2ccccc2N1S(=O)(=O)c1cccc(C(=O)NCC(c2ccco2)N2CCCC2)c1 (stereo not drawn),inactive,
Cc1ccc(-c2nnc3ccc(SCC(N)=O)nn23)cc1,inactive,
CCCNC(=O)C(CC)n1nc(CC)n2c(cc3oc(C)cc32)c1=O (stereo not drawn),inactive,
Cc1ccccc1-c1nc2cc(NC(=O)c3cccc(OCCC(C)C)c3)ccc2o1,6.51 µM (active),
